Results with a measured potency or affinity are listed apart. Unmarked numbers belong to inactive results.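 Rule for the calls: active = every repeat run showing a signal drop whose fitted half-maximal concentration is at most twice the top tested concentration; inconclusive = repeat runs disagree, or flat partial drop, or poor fit; inactive = the rest.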
Test: HEK293T cytotoxicity, dose response, cytotoxicity control for miR-122 modulator project, cell-based, activator set, cherry-pick (AID 720690);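 note: 0% = neutral control wells and -100% = MG132 cytotoxic control wells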
Settings: HEK293T viability, CellTiter-Glo luminescence, 48 h; series mostly up to 26 µM; activity change, negative = cytotoxicity: at the top concentration
For CCCC(=O)Nc1ccc2c(c1)C(=O)N(C)[C@H]1CC[C@@H](CC(=O)NCCN3CCCCC3)O[C@H]1CO2, the “activity change, negative = cytotoxicity” value was -9.56% [at 23.5 µM].
With COc1ccc(-c2cn3c(C)c(C(=O)Nc4cccc(NC(C)=O)c4)sc3n2)cc1 the “activity change, negative = cytotoxicity” value was 39.5%.
With CCNC(=O)C[C@H]1CC[C@H]2[C@@H](COc3ccc(NS(C)(=O)=O)cc3C(=O)N2C)O1 the “activity change, negative = cytotoxicity” value was -12.4%.
For CNC(=O)C[C@@H]1CC[C@H]2[C@@H](COc3ccc(NC(=O)C(C)C)cc3C(=O)N2C)O1, the “activity change, negative = cytotoxicity” value was -2.67%.
With C[C@@H]1CN([C@H](C)CO)S(=O)(=O)c2ccc(C3=CCCC3)cc2O[C@@H]1CN(C)C(=O)c1ccc(F)cc1 the “activity change, negative = cytotoxicity” value was -21.9%.
For C/C=C/c1ccc([C@H]2[C@@H](CO)N(Cc3ccccn3)[C@H]2CNC(=O)CC)cc1, the “activity change, negative = cytotoxicity” value was -6.36%.
With C/C=C/c1ccc([C@@H]2[C@@H](CO)N[C@@H]2CN(CC)C(=O)CN2CCOCC2)cc1 the “activity change, negative = cytotoxicity” value was 8.67%.
In the case of Cc1nn(C)cc1NC(=O)C[C@H]1CC[C@H]2[C@H](COc3ccc(NC(=O)c4cccc(F)c4)cc3C(=O)N2C)O1, the “activity change, negative = cytotoxicity” value was -17.4%.
For CC(C)C(=O)Nc1ccc2c(c1)C(=O)N(C)[C@H]1CC[C@H](CC(=O)NCCc3ccccc3)O[C@H]1CO2, the “activity change, negative = cytotoxicity” value was -2.16%.
In the case of C[C@H]1CN([C@@H](C)CO)C(=O)c2cc(-c3ccc(C#N)cc3)cnc2O[C@H]1CN(C)C(=O)Nc1ccc(C(F)(F)F)cc1, the “activity change, negative = cytotoxicity” value was -12.8%.
In the case of COc1ccccc1CNc1nc(NCC2CC2)nc2ccsc12, the “activity change, negative = cytotoxicity” value was -34.7%.
With COCC(=O)NC[C@@H]1[C@H](c2ccc(C3=CCCC3)cc2)[C@@H](CO)N1C(=O)C1CC1 the “activity change, negative = cytotoxicity” value was -14.2% [at 23.5 µM].
With CNC(=O)C[C@@H]1CC[C@H]2[C@@H](COc3ccc(NC(=O)NC(C)C)cc3C(=O)N2C)O1 the “activity change, negative = cytotoxicity” value was -0.66% [at 23.5 µM].
With O=C(NC[C@@H]1[C@@H](c2ccccc2)[C@H](CO)N1C(=O)C1CCC1)NC1CCCC1 the “activity change, negative = cytotoxicity” value was -1.54% [at 23.5 µM].
For CCC(=O)N1[C@H](CN(C(C)C)S(C)(=O)=O)[C@@H](c2ccccc2)[C@@H]1CO, the “activity change, negative = cytotoxicity” value was -1.45% [at 23.5 µM].
For COc1ccc(CCNC(=O)c2c(C)cc(=O)oc2C)cc1OC, the “activity change, negative = cytotoxicity” value was -25.6%.
In the case of CCC(=O)N1C[C@H]2[C@@H](c3ccccc31)[C@H](CO)N2Cc1cc(F)ccc1F, the “activity change, negative = cytotoxicity” value was 12.3%.
For C[C@@H]1CN([C@@H](C)CO)S(=O)(=O)c2ccc(/C=C/c3ccccc3)cc2O[C@@H]1CN(C)C(=O)c1cccnc1, the “activity change, negative = cytotoxicity” value was -12.1%.
With Cc1cc(C)nc(NS(=O)(=O)c2ccc(NC(=S)NC(=O)C3CCCC3)cc2)n1 the “activity change, negative = cytotoxicity” value was -1.38%.
For Cc1cc(C(=O)Nc2ccc3c(c2)C(=O)N(C)[C@@H]2CC[C@H](CC(=O)N[C@@H](C)c4ccccc4)O[C@H]2CO3)no1, the “activity change, negative = cytotoxicity” value was 7.69%.
For C[C@H](NC(=O)C[C@@H]1CC[C@H]2[C@H](COc3ccc(NS(=O)(=O)c4ccc(Cl)cc4)cc3C(=O)N2C)O1)c1ccccc1, the “activity change, negative = cytotoxicity” value was -12.7%.
With CC(=O)Nc1ccc(S(=O)(=O)Nc2ccc(S(=O)(=O)Nc3nc(C)cc(C)n3)cc2)cc1 the “activity change, negative = cytotoxicity” value was -10.1% [at 12 µM].
For CCN(C[C@H]1[C@H](c2ccccc2)[C@@H](CO)N1S(C)(=O)=O)C(=O)C1CC1, the “activity change, negative = cytotoxicity” value was -5.84%.
For CN(C[C@H]1N[C@@H](CO)[C@H]1c1ccc(-c2cccc(F)c2)cc1)C(=O)C1CCC1, the “activity change, negative = cytotoxicity” value was 0.717%.
With CCNC(=O)C[C@@H]1CC[C@H]2[C@@H](COc3ccc(NC(=O)Nc4ccc(F)cc4)cc3C(=O)N2C)O1 the “activity change, negative = cytotoxicity” value was -8.16%.
With Cc1ccccc1NC(=O)Nc1ccc2c(c1)C(=O)N(C)[C@@H]1CC[C@H](CC(=O)NCC3CC3)O[C@@H]1CO2 the “activity change, negative = cytotoxicity” value was 9.82%.
In the case of O=C(NC[C@H]1[C@H](c2ccccc2)[C@H](CO)N1CC1CCCC1)c1ccncc1, the “activity change, negative = cytotoxicity” value was 2.8% [at 23.5 µM].
For CCCNC(=O)C[C@H]1CC[C@H]2[C@@H](COc3ccc(NC(=O)c4cc(F)cc(F)c4)cc3C(=O)N2C)O1, the “activity change, negative = cytotoxicity” value was 1.72%.
With CCCNC(=O)C[C@H]1CC[C@@H]2[C@H](COc3ccc(NC(=O)c4cc(F)cc(F)c4)cc3C(=O)N2C)O1 the “activity change, negative = cytotoxicity” value was -1.48%.
With COC(=O)C[C@@H]1CC[C@@H]2[C@@H](COc3ccc(NC(=O)c4cc(F)cc(F)c4)cc3C(=O)N2C)O1 the “activity change, negative = cytotoxicity” value was -13.6%.
With CN(C)C(=O)C[C@@H]1CC[C@@H]2[C@@H](COc3ccc(NC(=O)C4CC4)cc3C(=O)N2C)O1 the “activity change, negative = cytotoxicity” value was 6.71%.
In the case of COc1ccc(C#Cc2ccc3c(c2)O[C@H](CN(C)C(=O)CN2CCOCC2)[C@H](C)CN([C@H](C)CO)S3(=O)=O)cc1, the “activity change, negative = cytotoxicity” value was -27%.
In the case of CNC(=O)C[C@@H]1CC[C@@H]2[C@@H](COc3ccc(NC(=O)c4ccccc4OC)cc3C(=O)N2C)O1, the “activity change, negative = cytotoxicity” value was -6.77% [at 23.5 µM].
For O=c1c2c3c(sc2nc2n1CCC2)CCCC3, the “activity change, negative = cytotoxicity” value was 3.96%.
With COCC(=O)N(C)C[C@H]1Oc2cc(-c3ccccc3F)ccc2S(=O)(=O)N([C@@H](C)CO)C[C@@H]1C the “activity change, negative = cytotoxicity” value was -13.7%.
With COc1nnc(-c2ccc(N3CCOCC3)c(NC(=O)c3ccccc3)c2)c2ccccc12 the “activity change, negative = cytotoxicity” value was 4.67%.
In the case of CC(C)C#Cc1ccc2c(c1)O[C@H](CN(C)C(=O)Nc1ccccc1)[C@H](C)CN([C@@H](C)CO)S2(=O)=O, the “activity change, negative = cytotoxicity” value was -13%.
With CCOC(=O)c1nc(C)n(-c2ccc(Cl)cc2Cl)n1 the “activity change, negative = cytotoxicity” value was -2.63%.
With Cc1cc(C(=O)Nc2ccc3c(c2)C(=O)N(C)[C@H]2CC[C@H](CC(=O)N[C@@H](C)c4ccccc4)O[C@H]2CO3)no1 the “activity change, negative = cytotoxicity” value was -13%.
